# Assay results taken from PubChem BioAssay AID2314 (National Center for Advancing Translational Sciences (NCATS), 2010).
# The campaign covered roughly 300,000 compounds. About 37,000 (12%) were called active. No stated cut-off is given here; in the data, active means max response mostly above about 13% (no sharp cut-off); inactive means mostly below about 14%. Only a selection was taken, and actives are over-represented in it overall.
# Test: Cycloheximide Counterscreen for Small Molecule Inhibitors of Shiga Toxin; further: read at 38.3 µM for the half of the compounds with a filed dose; 0% is about no effect
# Conditions: cell reporter, cycloheximide protein synthesis inhibition counterscreen; hits give high values
row,Structure (SMILES),max response
1,NC(=O)C1CCN(C(=O)/C(=C/c2ccco2)NC(=O)c2ccccc2)CC1,-1.45% (inactive)
2,S=c1[nH]c2ccccc2c2ccccc12,1.83% (inactive)
3,O=C(Cn1cnc2cc([N+](=O)[O-])ccc2c1=O)NC(=O)NCc1ccccc1,5.35% (inactive)
4,CC(C)CNC(=O)c1cc(-c2ccc(Br)cc2)on1,36% (active)
5,Cc1c(C(=O)N2CC(C)OC(C)C2)sc2nc(-c3ccccc3)cn12 (centres undefined),26.8% (active)
6,Cc1ccc(C)c(N2CCN(C(=O)Cn3ncn4cccc4c3=O)CC2)c1,-1.35% (inactive)
7,COc1ccccc1-n1c(SCC(=O)Nc2cccc(C(=O)O)c2)nnc1-c1ccccc1O,0.473% (inactive)
8,Cc1nc(SCC(=O)NC2CCCC2)[nH]c(=O)c1C,0.618% (inactive)
9,O=C(Nc1ccc(Cl)cc1)c1cccc(OC(=S)N2CCOCC2)c1,21.3% (inactive)
10,CCCNC(=O)NCc1ccc(N2CCCC2=O)cc1,-2.06% (inactive)
11,COc1ccccc1Oc1ccc(N2CC(C(=O)OCC(=O)c3ccc(F)cc3)CC2=O)cc1 (centres undefined),1.71% (inactive)
12,COc1ccc(NC(=O)CCC(=O)Nc2nnc(C3CCCCC3)s2)cc1,-3.75% (inactive)
13,C=CCOC(=O)C(=C)C,-1.88% (inactive)
14,CCc1ccc(NC(=O)COC(=O)c2cccs2)cc1,51.3% (active)
15,COc1cccc(/C=N/NC(=O)c2[nH]nc3c2CCc2ccccc2-3)c1O,6.14% (inactive)
16,CCN=C1S/C(=C\c2cc(Br)ccc2OCC(=O)OCC)C(=O)N1CC,2.07% (inactive)
17,COc1ccc(/C=N/NC(=O)c2cccc(C(F)(F)F)c2)cc1,6.57% (inactive)
18,O=C(/C=C/c1c(F)cccc1Cl)Nc1nn[nH]n1,-1.57% (inactive)
19,COc1ccc2cc(C(=O)NCC3CCCO3)[nH]c2c1 (centres undefined),62.1% (active)
20,Cc1ccc2nc(N(CCN(C)C)C(=O)C3=COCCO3)sc2c1,30.5% (active)
21,Cc1ccc(OCCCC(=O)NC(C)c2ccccc2)c(C)c1 (centres undefined),6.31% (inactive)
22,N#C/C=C/N1CCN(Cc2ccc3c(c2)OCO3)CC1,-4.02% (inactive)
23,COc1cccc(/C=N/Nc2ccc(Cl)nn2)c1,25.6% (active)
24,Cc1ccc(NC(=O)COc2ccc(/C=N\NC(=O)c3cccnc3)cc2)cc1C,12.4% (inactive)

row,Structure (SMILES),max response
1,O=C(Nc1ccccc1)Nc1ccccc1C(=O)NCc1ccco1,12.3% (active)
2,O=C(COc1ccccc1[N+](=O)[O-])NC1CC1,1.49% (inactive)
3,O=C(CNC(=O)c1ccco1)OCC(=O)c1ccccc1,19.9% (inactive)
4,COc1cc(CNC2CCCCC2)c(Br)cc1OC1CCCC1,-7.03% (inactive)
5,CN(C(=O)C1CCN(c2ncnc3c2nc2n3CCCCC2)CC1)C1CCCCC1,-1.8% (inactive)
6,O=C(O)CN1CCN(C(c2ccccc2)c2ccccc2)CC1,-0.558% (inactive)
7,C[C@@H](NC(=O)[C@@H]1Cc2ccccc2CN1)C(=O)NC1CCCC1,-1.91% (inactive)
8,CCCC(C)c1nnc(NC(=O)C2CC(=O)N(c3ccc(OCC)cc3)C2)s1 (centres undefined),-2.49% (inactive)
9,CC(C)NS(=O)(=O)c1ccc(OCC(=O)NC2CCCCCC2)cc1,1.29% (inactive)
10,O=C(Nc1cccc([N+](=O)[O-])c1)N1CCc2ccccc2C1,51.1% (active)
11,Cc1nc2nc(SCC(=O)Nc3cccc(F)c3)[nH]c2cc1Br,1.17% (inactive)
12,COc1cccc(NC(=O)C(=O)c2cn(CC(=O)N3CCOCC3)c3ccccc23)c1,37.8% (active)
13,O=C(CSc1ccccc1)Nc1ccc(C(=O)Nc2cccc(O)c2)cc1,32.4% (active)
14,Cc1cc(S(=O)(=O)N2CCOCC2)ccc1OCC(=O)N1CCOCC1,0.946% (inactive)
15,CC(C)C[C@@H](N)c1nnc(SCC(=O)c2ccc(Cl)cc2)o1,-2.64% (inactive)
16,CC(=O)Oc1ccc2c(C)c(CC(C)O)c(=O)oc2c1 (centres undefined),-8.36% (inactive)
17,COC(=O)c1sc(NC(=S)NC(=O)c2ccc(C)cc2)nc1C,9.32% (inactive)
18,Cc1ccc(-c2nn(C(C)(C)C)c3ncnc(N)c23)cc1,-0.92% (inactive)
19,Cc1cc2c(cc1C)NC(c1ccccn1)C1=C(CC(C)(C)CC1=O)N2 (centres undefined),28% (active)
20,COc1ccc(F)c(-c2nc(CN3CCC(c4ccccc4)CC3)c(C)o2)c1,-1.94% (inactive)
21,O=C(CSc1ncn[nH]1)Nc1nsc(-c2ccccc2)n1,15.2% (inactive)
22,CC(C)c1ccc(Cc2nnc(NCCCO)[nH]c2=O)cc1,12.2% (inactive)
23,Cc1cc(-c2n[nH]c(=S)n2-c2ccc(C)c(C)c2)no1,10.2% (inactive)
24,Cc1cccc(OCC(=O)NC2CC(C)(C)NC(C)(C)C2)c1,-1.93% (inactive)

row,Structure (SMILES),max response
1,Cc1cc(C)cc(N(CC(=O)N2CC=C(c3ccccc3)CC2)S(=O)(=O)c2c(C)noc2C)c1,8.05% (inactive)
2,Cc1ccc(CNC(=O)c2c(-c3ccccc3)noc2C)cc1,-2.32% (inactive)
3,CCOc1ccc(N(CC(=O)NCCOc2ccccc2OC)S(=O)(=O)c2ccccc2)cc1,1.62% (inactive)
4,COc1ccc(NC(=O)C(NC(C)=O)C(=O)NCc2ccccc2Cl)cc1 (centres undefined),1.56% (inactive)
5,COC(=O)C1CCCCN1C(=O)c1ccc(OC2CCN(C(C)=O)CC2)c(OC)c1 (centres undefined),-4.09% (inactive)
6,C[n+]1ccc(C(=O)NCc2ccccc2)cc1,-2.14% (inactive)
7,Cc1ccc(CNC(=O)CSc2nnc3c(n2)[nH]c2ccc(F)cc23)cc1,-7.47% (inactive)
8,CC1(C)SC2C(NC(=O)COc3ccccc3)C(=O)N2C1C(=O)O (centres undefined),-0.647% (inactive)
9,COc1ccc(C(=O)N2CCC(C(=O)Nc3ccc(C)cc3)CC2)cc1,4.42% (inactive)
10,CCc1c2c(nc3ccc(O)cc13)-c1cc3c(c(=O)n1C2)COC(=O)[C@]3(O)CC,-1.28% (inactive)
11,COc1ccc(-c2nn(C)c(=O)c3ccccc23)cc1CNC(=O)C1CCCCC1,-2.76% (inactive)
12,Cc1ccc(S(=O)(=O)/N=C(/Nc2ccc3[nH]c(=O)[nH]c3c2)c2ccccc2)cc1,-2.26% (inactive)
13,Cc1cc(C)nc(N/N=C/c2c(C)oc3ccccc23)n1,1.89% (inactive)
14,COC(=O)c1[nH]c2ccccc2c1NC(=O)CN1CCCc2ccccc21,13.2% (inactive)
15,O=C1C(=O)N(CCN2CCOCC2)C(c2cccc(Cl)c2)/C1=C(/O)c1ccc2c(c1)OCO2 (centres undefined),1.71% (inactive)
16,Cc1ccc(S(=O)(=O)NCC(=O)N2CCN(c3ccccn3)CC2)cc1,-5.16% (inactive)
17,CCOc1cc(/C=N/Nc2cc(C)nc3ccc(C)cc23)ccc1O,17.3% (active)
18,CCCOC(=O)c1c(NC(=O)c2cnn3c2NC(c2ccccc2)CC3C(F)(F)F)sc2c1CCCC2 (centres undefined),-8.8% (inactive)
19,O=C1c2ccccc2C(=O)N1c1cccc2ccccc12,-0.411% (inactive)
20,CCOC(=O)CSc1ccccn1,-1.11% (inactive)
21,Cc1nn(CC(=O)Nc2nc3ccccc3s2)c(C)c1[N+](=O)[O-],16.7% (inactive)
22,O=C(Nc1ccccc1)c1ccc2c(c1)OCO2,29% (active)
23,C=CCNC(=O)c1cc2nc(C3CC3)cc(C(F)F)n2n1,11.1% (inactive)
24,Cn1c(=NC(=O)CSCC(=O)N2CCOCC2)sc2ccccc21,11% (inactive)

row,Structure (SMILES),max response
1,S=C(NCc1cccs1)Nc1ccc(Cl)cc1,13.8% (inactive)
2,Cc1[nH]c2ccc(C(=O)N3CCN(C)CC3)cc2c1C,28% (active)
3,Cc1ccc(NNC(=O)C2CCC2)cc1C,-2.16% (inactive)
4,Cc1cc(OCCN2CCCC2)cc(C(C)C)c1,-2.45% (inactive)
5,Cc1ccc(N2C(=O)CC(Sc3ncn[nH]3)C2=O)cc1 (centres undefined),-4.4% (inactive)
6,CCc1nc(Nc2ccc3nccnc3c2)c2oc3ccccc3c2n1,12.4% (active)
7,CCOC(=O)N1CCN(C(=O)c2ccc3c(=O)n(CCc4ccc(OC)c(OC)c4)c(=O)[nH]c3c2)CC1,2.53% (inactive)
8,O=C1C2C(c3ccccc3)CC=CC2C(c2ccoc2)N1Cc1ccccc1 (centres undefined),0.409% (inactive)
9,Cc1nnc(SCC(=O)N/N=C/c2cn(-c3ccccc3)nc2-c2ccc(F)cc2)n1-c1ccccc1,10.2% (inactive)
10,CS(=O)(=O)c1ccc2nc(NC(=O)c3ccc(Cl)nc3)sc2c1,39.4% (active)
11,N#Cc1ccccc1NC(=O)c1ccc2c(c1)OCO2,24.8% (active)
12,Oc1ccc(Br)cc1C=Nc1ccc2[nH]ncc2c1,-2.62% (inactive)
13,Cc1ccccc1C(=O)Nc1ccccc1Sc1ccccc1,-2.65% (inactive)
14,O=C(Nc1ccc2ccccc2c1)/C(=C/c1cccc(Br)c1)NC(=O)c1ccco1,-5.2% (inactive)
15,CC(C)(C)NC(=O)C(c1ccc(Cl)cc1)N(CCO)C(=O)c1snc(C(N)=O)c1N (centres undefined),-3.49% (inactive)
16,COc1ccc(S(=O)(=O)n2nc(C)c(S(=O)(=O)N3CCOCC3)c2C)cc1,-1.99% (inactive)
17,CNC(=O)c1ccc2nc(NC(C)=O)sc2c1,38% (active)
18,COc1ccc(OC)c(C(=O)NC(CC(N)=O)c2ccc(N3CCC(N4CCCCC4)CC3)c([N+](=O)[O-])c2)c1 (centres undefined),4.9% (inactive)
19,CC(=O)Nc1c2c(nn1-c1cccc(C)c1)CSC2,8.26% (inactive)
20,O=C(O)CCS(=O)(=O)c1ccc(-c2ccccc2)cc1,-1.33% (inactive)
21,CCn1c(=N)c(C(=O)NCCCOC)cc2c(=O)n3cccc(C)c3nc21,-3.15% (inactive)
22,CCCCN1C(=O)C(C)=C(C)C1OCCc1ccc(OC)c(OC)c1 (centres undefined),-1.75% (inactive)
